# Data: PubChem BioAssay (NCI)
# This is part of a sample that, as a whole, favours compounds with a hit. Of some 83,000 tested, about 20% had one in any assay.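 Interpretation: 100, growth as untreated; towards 0, rising growth inhibition; 0, no net growth; 0 to -100, cell death. Compounds scoring below 10 were considered active.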 A number with no mark means an inactive call. Active and inactive are the calls of the source.
# System: A498 renal
# Experiment: NCI-60 one-dose screen, 48 h (100 = growth as untreated, 0 = no growth, -100 = all killed)
# Settings: 10 µM unless noted
row,Compound,growth
1,COc1ccc2c(c1)c(CC(=O)[Se]CC(=O)O)c(C)n2C(=O)c1ccc(Cl)cc1,69.3%
2,CN(C)CCNC(=O)c1ccc(-c2nc3ccc4[nH]ncc4c3c3c2COCC3)cc1,-60.4% (active)
3,COc1ccc2c(c1)c(CC(=O)[Se]CCC#N)c(C)n2C(=O)c1ccc(Cl)cc1,-42.9% (active)
4,CN1CCN(Cc2ccc(NC(=O)c3cncc(C#Cc4cnc5ccc(OCC(C)(C)O)nn45)c3)cc2C(F)(F)F)CC1,-84.1% (active)
5,CNC(=O)c1cc(N2CCc3cc(NC(=O)Nc4ccc(Cl)c(C(F)(F)F)c4)ccc32)ccn1,80.3%
6,O=C(CSc1nc2ccccc2c(=O)n1-c1ccc(Cl)cc1)N/N=C/c1ccc(N2CCCCC2)cc1,78.5%
7,CCOc1ccc(C(=O)Nc2ncc(Cc3ccc(F)cc3)s2)cc1,13.9%
8,Cc1c(Cl)cccc1S(=O)(=O)Nc1ccc2c(c1)C(=O)N(C1CCC(=O)NC1=O)C2=O (configuration not stated),91.1%
9,CC/C(=C/c1cc(OC)ccc1O)c1ccc2cc(OC)ccc2[o+]1,29.5%
10,COc1c(N2CC3CCCNC3C2)c(F)cc2c(=O)c(C(=O)N/N=C/c3ccc4c(c3)OCO4)cn(C3CC3)c12 (configuration not stated),105%
11,CN1CCN(Cc2ccc(NC(=O)c3cncc(C#Cc4cnc5ccc(OCC6(C)COC6)nn45)c3)cc2C(F)(F)F)CC1,-97.7% (active)
12,O=C(NNc1nc2cc(F)c(F)cc2n2cccc12)c1cnccn1,43.6%
